Bioassay records: PubChem BioAssay, National Center for Advancing Translational Sciences (NCATS)
SW480 rereplic: DNA re-replication induction in SW480 cells | SW480 DNA re-replication, Hoechst DNA content imaging, 48 h | Potency, µM (top dose mostly 46.1 µM), for the others: at the top dose re-replication activation, most hits filed as activators | hit rate 1.8% among 340,000 | AID 624297; note: % of control where 0% means no effect; nearly all actives have a fitted effect of over 55% in size
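Hoechst fluorescence of nuclei (405 nm excitation, 500-530 nm emission) measured by plate-scanning imager after 48 hr compound exposure at 37 C; re-replication scored as increased number of nuclei with elevated intensity.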
KB-3-1 cytotox: KB-3-1 parental cell cytotoxicity; Potency, µM (series often up to 46.1 µM), hits mostly cytotoxic; AID 1347075; hit rate 1.4% among 400,000; KB-3-1 viability, CellTiter-Glo ATP luminescence, 72 h; note: % is set by controls: 0 for no effect and ±100 for the full control effect; nearly all actives have a fitted effect of over 60% in size
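Cytotoxicity in the drug-sensitive parental line KB-3-1 was scored as loss of CellTiter-Glo luminescence following 72 h incubation with compound. Values come from curve fitting of normalized concentration-response data.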
MCF10A rereplic: inducers of DNA re-replication in MCF 10A breast cells. MCF 10A DNA re-replication, Hoechst nuclear intensity, 48 h. hit rate 2.9% among 350,000. AID 624296. Potency, µM (doses to about 46.1 µM), for inactives: top-dose activity, positive = re-replication, actives largely listed as activators; note: % of control where 0% means no effect; nearly all actives have a fitted effect of over 50% in size
KB-V1 MDR tox: KB-V1 MDR subline cytotoxicity | AID 1347076 | hit rate 3.4% among 400,000 | Potency, µM (series often up to 46.1 µM), actives largely listed as cytotoxic | KB-V1 MDR cells viability, CellTiter-Glo, 72 h; note: % is set by controls: 0 for no effect and ±100 for the full control effect; nearly all actives have a fitted effect of over 60% in size
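In this primary screen, KB-V1 cells overexpressing P-gp are incubated with library compounds (lowest to highest concentration) for 72 h at 37 degrees C before a luminescent ATP viability read.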
PINK1 expr mod: PINK1 expression modulation; PINK1 immunofluorescence, high-content cytometry, 24 h; Potency, µM (titrated, usually from 76.6 µM), for inactives: at the top dose activation (PINK1 increase), hits mostly activators; hit rate 0.2% among 410,000; AID 624263; active = well fitted activation curve with a large enough effect; inconclusive = small, poorly fitted or top-dose-only effect; cell line not stated here; note: % of control where 0% means no effect; nearly all actives have a fitted effect of over 65% in size
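Readout is PINK1 immunofluorescence, quantified alongside mitochondrial, cell and nuclear markers by laser-scanning microplate cytometry. Cells from a stable line were exposed to compound titrations (5 concentrations) for 24 hours, with CCCP controls.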
12-LOX inh: blocks human arachidonate 12S-lipoxygenase; Potency, µM (doses to about 108 µM), for inactives: top-dose activity change, negative = inhibition, most hits filed as inhibitors; hit rate 1.1% among 580,000; P18054; purified 12hLO, xylenol orange hydroperoxide absorbance; note: % is set by controls: 0 for no effect and ±100 for the full control effect
Target sequence (P18054 whole entry, looked up): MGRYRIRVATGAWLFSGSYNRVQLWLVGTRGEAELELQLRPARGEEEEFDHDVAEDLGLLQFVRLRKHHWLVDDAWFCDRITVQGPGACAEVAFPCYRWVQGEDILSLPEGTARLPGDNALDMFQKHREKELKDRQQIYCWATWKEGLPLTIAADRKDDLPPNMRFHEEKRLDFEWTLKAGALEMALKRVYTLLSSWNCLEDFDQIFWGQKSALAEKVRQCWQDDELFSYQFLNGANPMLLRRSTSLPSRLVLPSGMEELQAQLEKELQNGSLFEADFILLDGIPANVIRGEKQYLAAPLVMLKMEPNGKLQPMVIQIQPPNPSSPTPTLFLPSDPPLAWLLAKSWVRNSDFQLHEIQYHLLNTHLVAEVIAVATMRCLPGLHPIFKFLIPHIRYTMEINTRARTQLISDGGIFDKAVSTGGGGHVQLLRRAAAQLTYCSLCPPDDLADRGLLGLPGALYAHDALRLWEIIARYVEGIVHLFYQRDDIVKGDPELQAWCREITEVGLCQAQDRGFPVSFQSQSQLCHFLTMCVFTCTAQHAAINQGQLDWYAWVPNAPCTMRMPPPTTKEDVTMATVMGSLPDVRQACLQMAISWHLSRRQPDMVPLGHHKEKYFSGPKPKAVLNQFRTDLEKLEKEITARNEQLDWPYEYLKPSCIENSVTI
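Purified human 12hLO at 150 nM in 25 mM Hepes, 0.01% Triton X-100, pH 7.0, preincubated 15 min at room temperature with compound. Reaction started with 40 uM arachidonic acid, 30 min at room temperature. Hydroperoxide measured by Fe-xylenol orange, 573/405 nm absorbance ratio.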
Starred values were filed as active, the others as inactive; i = inactive; ? = inconclusive; . = not tested or not shown; [ ] = remark or other dose. An excerpt weighted towards active compounds, which were near 5.8% of everything screened. Unless noted, calls come from the whole dose curve; as a rule, active = well fitted curve in the direction sought with a large enough effect; inconclusive = small, poorly fitted or top-dose-only effect, or another doubt; inactive = no such curve, though single readings can be large; an effect the other way counts as inactive or inconclusive. Potency is the fitted concentration of half-maximal effect.

SMILES | SW480 rereplic | KB-3-1 cytotox | MCF10A rereplic | KB-V1 MDR tox | PINK1 expr mod | 12-LOX inh
CCC(CC)NC(=O)CSc1ccc2c(c1)OCCCO2 | . | . | . | . | . | 6%
COc1ccc(Nc2nc(-c3c[nH]c4ccccc34)cs2)cc1 | ? | ? | 16µM* | i | 10% | ?
C=CCNc1nnc(SCc2coc(-c3ccccc3)n2)s1 | . | . | . | . | . | 1%
C=CCc1cccc(C=Nc2cc(Br)ccc2O)c1O | 17% | i | ? | ? | -1% | 35µM*
Cc1ccccc1CCN1CCCC(CN(C)C(=O)Nc2ccccc2C)C1 (centres undefined) | . | . | . | . | . | 32%
Cc1ccc(S(=O)(=O)N2CCN(CCNC(=O)c3ccc(C(F)(F)F)cc3)CC2)cc1 | . | . | . | . | . | 16µM*
CN(Cc1ccccc1)C(=O)c1ccccc1NC(=O)C1CC1 | 4% | i | -3% | i | 1% | -7%
COc1cccc(CN2CCC3(CC2)NC(=O)c2ccccc2O3)c1 | . | . | . | . | . | -10%
COc1ccc(-n2ncc3c(SCC(=O)N4CCN(c5ccccc5OC)CC4)ncnc32)cc1 | 1% | i | ? | 9.2µM* | -1% | 36%
CC(NC(=S)NC(=O)c1cccs1)c1ccccc1 (centres undefined) | 21% | i | -1% | i | 7% | 25µM*
CCNC(=S)NS(=O)(=O)c1ccc(CC)cc1 | -1% | i | -12% | ? | 0%[38.3 µM] | 6.3µM*
COc1cc2c3c(c1)-c1c(sn(-c4cc(OC)ccc4OC)c1=S)C(C)(C)N3C(=O)C2=O | -10% | i | -1% | i | . | 0%
O=C(NC1CCCCCCC1)C1CCN(S(=O)(=O)N2CCCC2)CC1 | 0% | i | -4% | ? | -6%[38.3 µM] | 10%
COc1ccc(CNC(=O)C23CCC(=O)N2CCS3)cc1 (centres undefined) | . | . | . | . | . | 4%
Cc1cc(C)c2nc(N3C(=O)C(O)=C(C(=O)c4ccco4)C3c3ccco3)sc2c1 (centres undefined) | 16µM* | i | 18µM* | i | 3% | ?
Cc1sc(NC(=O)C(Cc2ccccc2)Cc2ccccc2)c(C#N)c1C | . | . | . | . | . | 3%
CSc1ccc(C(=O)C2CCCN(C(=O)c3ccsc3)C2)cc1 (centres undefined) | -10% | i | -8% | ? | -1% | -26%
Cc1ccc(C)c(NC(=O)C(C)Sc2nc3ccccc3nc2C)c1 (centres undefined) | . | . | . | . | . | -59%
CN(C)CCOC1(Cc2ccc(F)cc2)CCC(C(C)(C)C)CC1 (centres undefined) | 12% | i | 11% | 16µM* | -7% | -10%
CCOC(=O)COc1ccc2c(C)c(Cc3ccccc3)c(=O)oc2c1C | . | . | . | . | . | -27%
CCC(=O)N1CCc2cc(S(=O)(=O)CCC(=O)NCCc3ccccc3)ccc21 | -1% | i | 24% | i | -1% | 7%
COc1cc(N2C(=O)C=CC2=O)ccc1N1C(=O)C=CC1=O | 13µM* | 18µM* | 6.5µM* | ? | -6% | -23%
CCOc1ccc2c(c1)c(N=NC(N)=S)c(O)n2C | 7% | i | 2% | i | 1% | 5µM*
O=C(C1CCC(Cn2c(=S)[nH]c3ccccc3c2=O)CC1)N1CCOCC1 (centres undefined) | -7% | ? | -1% | 23µM* | 0%[38.3 µM] | -6%
Cc1ccc(C)c(S(=O)(=O)N2CCCCC2CCNC(=O)C(=O)NCc2cccnc2)c1 (centres undefined) | ? | i | 11% | ? | 3% | 13%
SMILES | SW480 rereplic | KB-3-1 cytotox | MCF10A rereplic | KB-V1 MDR tox | PINK1 expr mod | 12-LOX inh
NS(=O)(=O)c1ccc(Sc2ccccn2)c([N+](=O)[O-])c1 | -26% | i | -6% | i | 1% | 47%
O=C(NNS(=O)(=O)c1ccc(CCCl)cc1)C(O)(c1ccccc1)c1ccccc1 | -7% | i | -7% | 16µM* | 1% | -21%
O=CC1=C(c2ccccc2)Oc2ccccc2O1 | ? | ? | ? | ? | -2% | -13%
Cn1c(=O)[nH]c(=O)c2c1nc(N1CCN(Cc3ccc(Cl)cc3)CC1)n2CCCc1ccccc1 | . | . | . | . | . | -15%
CC(C)(C#CC(O)(c1ccccc1)c1ccccc1)N1CCCC1 | -7% | i | 0.82µM* | i | 0% | 4%
COCCNC(=O)CSc1nc2ccccc2c(=O)n1CCCC(=O)NCc1ccccc1 | 3% | i | 0% | 16µM* | 3% | -11%
O=C(Nc1ccccc1F)N1CCN(c2ccc(Cl)cc2)CC1 | . | . | . | . | . | -12%
COc1ccc(C(=O)NCc2n[nH]c(=O)c3ccccc23)cc1OC | . | . | . | . | . | 23%
COCCn1c(SCc2ccc(F)cc2)nc2c1c(=O)[nH]c(=O)n2C | 8% | i | 0.46µM* | i | 1% | ?
COc1ccc(N(CC(=O)Nc2ccc(C)cc2C)S(=O)(=O)c2c(C)n[nH]c2C)cc1 | ? | ? | 2% | ? | -1% | 19%
Cc1ccc(C(=O)C2CCN(CC(=O)Nc3nc(C)cs3)CC2)cc1 | -2% | i | 3% | 21µM* | 0% | 6%[57.4 µM]
COc1ccc(-c2c(C(F)(F)F)oc3cc(OCC(=O)Nc4ccccc4C(F)(F)F)ccc3c2=O)cc1OC | 3% | i | 8.2µM* | ? | -1% | -12%
CC1CCC(NC(=O)C2CCN(c3nc4ccccc4s3)CC2)CC1 (centres undefined) | -10% | ? | 17% | 7.3µM* | 16% | -2%
COc1ccc(C(=O)C(=NNc2ccccc2)c2ccc(OC)cc2)cc1 | 3% | i | 1% | i | -2% | -4%
O=c1c(=O)n(-c2ccc(F)c(F)c2)ccn1Cc1c(F)cccc1Cl | . | . | . | . | . | -3%
CN(C)Cc1c(O)ccc2ccccc12 | -6% | i | 4% | i | 0% | 0%
O=C(O)CCc1ccc2ccccc2c1 | . | i | . | i | 0% | .
Cn1c(/C(C#N)=C(\O)c2cc(Cl)sc2Cl)nc2ccccc21 | -14% | i | 13% | i | 8% | 29%
CCN(CC(=O)Nc1ccc2c(c1)OCCO2)S(=O)(=O)c1ccc(C)cc1 | -4% | i | 13% | 16µM* | 7%[38.3 µM] | -18%
COc1ccc(NC(=O)/C(Cl)=C(/Cl)S(=O)(=O)Cc2ccccc2)cn1 | ? | ? | ? | ? | -4% | ?
CCc1cccc(NC(=O)N2CCCC(c3noc(COc4ccccc4F)n3)C2)c1 (centres undefined) | . | . | . | . | . | 23%
Cc1c(C(=O)Nc2ccccc2NS(=O)(=O)c2cccs2)cccc1[N+](=O)[O-] | . | . | . | . | . | -4%
Cc1nc(NC(=O)c2ccccc2)sc1-c1csc(N)n1 | -1% | 3.7µM* | 16µM* | ? | 0% | ?
Cc1cccc(NS(=O)(=O)c2ccc(NC(=O)CN(c3cc([N+](=O)[O-])ccc3C)S(C)(=O)=O)cc2)c1 | 18µM* | i | ? | i | 18% | ?
CC(C)Oc1ccc(C(=O)NC2(C(F)(F)F)NC(=O)N(CCCc3ccccc3)C2=O)cc1 (centres undefined) | ? | ? | 14% | 9.2µM* | 8% | -34%
